# Laboratory results from PubChem BioAssay (EPA / NIEHS).
# Several values for one entry are separate records, joined by “and”; a condition that tells them apart may be missing. Identical values can stand only once. Inconclusive results are not listed. More than one record can exist for a structure, and the calls need not agree. Activity calls are given as the source filed them. How the source made its calls: active means hit-call score of the fitted dose curve at least 0.9, where 1 is the maximum; inconclusive means response in the unintended direction; inactive means score below 0.9.
# Experiments:
# [1] = target: Estrogen receptor beta (Homo sapiens) (UniProt Q92731); assay: OT_ER_ERbERb_0480: Odyssey Thera (OT) 8-hour HEK293T Protein-Complementation Assay for Estrogen Receptor-beta/-beta Homodimer (AID 2283357);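 further: active means signal gain over DMSO baseline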
# Sequence of Estrogen receptor beta (Homo sapiens) (Q92731 whole entry, looked up, the tested form may be a part): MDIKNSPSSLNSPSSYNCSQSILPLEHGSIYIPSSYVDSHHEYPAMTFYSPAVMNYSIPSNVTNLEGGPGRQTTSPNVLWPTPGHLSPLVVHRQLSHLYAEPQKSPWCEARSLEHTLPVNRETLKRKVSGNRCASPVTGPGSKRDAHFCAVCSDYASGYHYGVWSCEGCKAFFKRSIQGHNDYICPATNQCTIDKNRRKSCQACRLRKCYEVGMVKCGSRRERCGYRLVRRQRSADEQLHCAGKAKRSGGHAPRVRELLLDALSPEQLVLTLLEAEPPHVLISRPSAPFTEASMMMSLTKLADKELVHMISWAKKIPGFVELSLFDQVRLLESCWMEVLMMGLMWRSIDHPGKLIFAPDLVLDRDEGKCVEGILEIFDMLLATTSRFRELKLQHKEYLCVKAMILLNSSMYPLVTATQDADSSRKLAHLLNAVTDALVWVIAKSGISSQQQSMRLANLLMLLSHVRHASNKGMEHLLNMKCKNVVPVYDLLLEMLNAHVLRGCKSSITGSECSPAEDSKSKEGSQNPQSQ
# Outline: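 Homodimerization of ER-beta LBD measured by protein-fragment complementation in HEK293T; 8 h dosing; fixed, Draq5 counterstain; fluorescence intensity gain over DMSO baseline, positive fitting direction; laser scanning cytometry.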
# [2] = target: human Peroxisome Proliferator-activated Receptor alpha (PPARa), PPARA (gene 5465) (UniProt Q07869); assay: NVS_NR_hPPARa: NovaScreen (NVS) Nuclear Receptor Binding Assay for human Peroxisome Proliferator-activated Receptor alpha (PPARa) (AID 2283359);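 further: activity means loss of TR-FRET signal versus DMSO baseline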
# Sequence of human Peroxisome Proliferator-activated Receptor alpha (PPARa), PPARA (gene 5465) (Q07869 whole entry, looked up): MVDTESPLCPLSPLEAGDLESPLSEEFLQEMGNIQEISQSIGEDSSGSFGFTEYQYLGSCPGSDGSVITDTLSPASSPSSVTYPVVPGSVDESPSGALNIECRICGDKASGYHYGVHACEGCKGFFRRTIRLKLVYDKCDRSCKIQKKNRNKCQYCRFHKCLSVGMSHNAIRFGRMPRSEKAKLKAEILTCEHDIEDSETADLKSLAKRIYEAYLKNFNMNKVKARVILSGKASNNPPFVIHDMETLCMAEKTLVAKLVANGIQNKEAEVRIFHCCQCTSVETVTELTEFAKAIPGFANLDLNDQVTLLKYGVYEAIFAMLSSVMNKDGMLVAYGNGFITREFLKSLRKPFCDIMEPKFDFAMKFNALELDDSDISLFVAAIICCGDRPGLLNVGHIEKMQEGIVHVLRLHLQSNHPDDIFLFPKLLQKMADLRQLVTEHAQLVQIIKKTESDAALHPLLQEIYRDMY
# Outline: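 TR-FRET signal measured at 1 h post-dosing; loss-of-signal versus DMSO negative control taken as activity. Extracted gene-protein, cell-free format. Initial single-point duplicates at 25 uM, then concentration-response retests.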
# [3] = target: Glucocorticoid receptor (Homo sapiens) (UniProt P04150); assay: NVS_NR_hGR: NovaScreen (NVS) Nuclear Receptor Binding Assay for human Glucocorticoid Receptor (GR) (AID 2283363);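 further: activity is loss of specific radioligand binding signal relative to DMSO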
# Outline: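 Filter scintillation readout of tritiated/iodinated radioligand displaced by test chemical; cell-free extracted protein; 16 h. DMSO = negative control/baseline. Duplicate single-point 25 uM screen, then concentration-response on actives.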
# [4] = target: rat Androgen Receptor (AR), Ar (gene 24208) (UniProt P15207); assay: NVS_NR_rAR: NovaScreen (NVS) Nuclear Receptor Binding Assay for rat Androgen Receptor (AR) (AID 2283366)
# Outline: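 Actives from a duplicate single-concentration (25 uM) primary run went on to concentration series. Displacement of radioligand was counted by filtration and scintillation, 18 h post-dose, using prostate extracts from testosterone-pretreated rats, with DMSO as baseline.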
# [5] = target: human Norepinephrine Transporter (NET), SLC6A2 (gene 6530) (UniProt P23975); assay: NVS_TR_hNET: NovaScreen (NVS) Transporter Assay for human Norepinephrine Transporter (NET) (AID 2283377);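 further: cell-free membrane protein extracted from CHO cells expressing human NET; displacement of radioligand from human NET seen as loss of scintillation signal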
# Sequence of human Norepinephrine Transporter (NET), SLC6A2 (gene 6530) (P23975 whole entry, looked up): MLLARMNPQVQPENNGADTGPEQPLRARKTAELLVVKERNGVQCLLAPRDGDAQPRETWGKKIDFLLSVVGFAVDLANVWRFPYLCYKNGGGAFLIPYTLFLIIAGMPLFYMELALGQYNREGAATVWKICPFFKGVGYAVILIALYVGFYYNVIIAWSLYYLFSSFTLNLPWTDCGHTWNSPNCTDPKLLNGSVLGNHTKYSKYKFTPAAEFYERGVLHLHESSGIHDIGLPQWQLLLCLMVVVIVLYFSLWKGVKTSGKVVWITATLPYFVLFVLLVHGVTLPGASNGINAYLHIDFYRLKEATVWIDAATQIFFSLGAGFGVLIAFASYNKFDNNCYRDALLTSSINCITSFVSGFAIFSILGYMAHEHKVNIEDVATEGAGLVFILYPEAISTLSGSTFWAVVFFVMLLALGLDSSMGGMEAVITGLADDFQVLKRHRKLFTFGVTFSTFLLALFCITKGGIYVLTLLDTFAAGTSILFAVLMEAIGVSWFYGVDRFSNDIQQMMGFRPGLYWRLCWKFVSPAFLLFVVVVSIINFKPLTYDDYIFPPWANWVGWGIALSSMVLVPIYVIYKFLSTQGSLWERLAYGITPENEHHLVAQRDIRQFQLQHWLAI
# Outline: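 CHO cell extracts expressing the transporter; tritiated or iodinated tracer displaced competitively; filtration plus scintillation readout at 1 h. Single-point duplicates at 25 uM, concentration series for follow-up; activity = signal drop relative to DMSO.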
# [6] = target: Agonist Androgen Response Element (ARE), AR (gene 367) (UniProt P10275); assay: OT_AR_ARELUC_AG_1440: Odyssey Thera (OT) 24-hour CHO-K1 Luciferase Assay for Agonist Androgen Response Element (ARE) (AID 2283379)
# Sequence of Agonist Androgen Response Element (ARE), AR (gene 367) (P10275 whole entry, looked up): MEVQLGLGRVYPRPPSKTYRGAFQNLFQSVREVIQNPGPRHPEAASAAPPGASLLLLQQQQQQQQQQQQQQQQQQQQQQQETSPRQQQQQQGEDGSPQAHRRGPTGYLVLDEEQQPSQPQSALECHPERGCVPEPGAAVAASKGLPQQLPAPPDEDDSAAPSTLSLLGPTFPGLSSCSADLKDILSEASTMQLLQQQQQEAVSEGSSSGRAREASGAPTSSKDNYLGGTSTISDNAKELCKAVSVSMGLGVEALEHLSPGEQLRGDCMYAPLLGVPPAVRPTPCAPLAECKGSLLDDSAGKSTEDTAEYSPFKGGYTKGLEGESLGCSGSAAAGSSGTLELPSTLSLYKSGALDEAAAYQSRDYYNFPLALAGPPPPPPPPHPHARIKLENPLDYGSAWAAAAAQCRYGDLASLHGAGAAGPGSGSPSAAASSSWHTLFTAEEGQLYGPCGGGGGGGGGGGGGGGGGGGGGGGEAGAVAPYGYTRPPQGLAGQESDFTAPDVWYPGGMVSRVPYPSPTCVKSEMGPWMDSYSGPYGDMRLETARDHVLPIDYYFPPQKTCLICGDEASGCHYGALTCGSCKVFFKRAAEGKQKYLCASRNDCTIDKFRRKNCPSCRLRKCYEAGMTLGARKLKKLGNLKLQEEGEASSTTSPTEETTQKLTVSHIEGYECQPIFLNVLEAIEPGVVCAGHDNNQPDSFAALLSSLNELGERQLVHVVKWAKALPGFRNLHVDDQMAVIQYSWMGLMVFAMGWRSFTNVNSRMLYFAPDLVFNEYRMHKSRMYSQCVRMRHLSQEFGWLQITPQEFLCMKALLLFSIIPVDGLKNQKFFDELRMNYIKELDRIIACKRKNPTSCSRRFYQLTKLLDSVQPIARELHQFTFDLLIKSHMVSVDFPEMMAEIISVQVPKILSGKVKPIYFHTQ
# Outline: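 Gain-of-signal reporter endpoint: cells (CHO-K1, hamster) are treated 24 h, luciferin/ATP reagent added, and luminescence compared with DMSO baseline.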
# PGR (gene 5241) = PGR (gene 5241) (UniProt P06401); assay: NVS_NR_hPR: NovaScreen (NVS) Nuclear Receptor Binding Assay for human Progestron Receptor (PR) (AID 2283360);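 further: active means loss of bound radioligand signal versus DMSO baseline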
# Sequence of PGR (gene 5241) (P06401 whole entry, looked up): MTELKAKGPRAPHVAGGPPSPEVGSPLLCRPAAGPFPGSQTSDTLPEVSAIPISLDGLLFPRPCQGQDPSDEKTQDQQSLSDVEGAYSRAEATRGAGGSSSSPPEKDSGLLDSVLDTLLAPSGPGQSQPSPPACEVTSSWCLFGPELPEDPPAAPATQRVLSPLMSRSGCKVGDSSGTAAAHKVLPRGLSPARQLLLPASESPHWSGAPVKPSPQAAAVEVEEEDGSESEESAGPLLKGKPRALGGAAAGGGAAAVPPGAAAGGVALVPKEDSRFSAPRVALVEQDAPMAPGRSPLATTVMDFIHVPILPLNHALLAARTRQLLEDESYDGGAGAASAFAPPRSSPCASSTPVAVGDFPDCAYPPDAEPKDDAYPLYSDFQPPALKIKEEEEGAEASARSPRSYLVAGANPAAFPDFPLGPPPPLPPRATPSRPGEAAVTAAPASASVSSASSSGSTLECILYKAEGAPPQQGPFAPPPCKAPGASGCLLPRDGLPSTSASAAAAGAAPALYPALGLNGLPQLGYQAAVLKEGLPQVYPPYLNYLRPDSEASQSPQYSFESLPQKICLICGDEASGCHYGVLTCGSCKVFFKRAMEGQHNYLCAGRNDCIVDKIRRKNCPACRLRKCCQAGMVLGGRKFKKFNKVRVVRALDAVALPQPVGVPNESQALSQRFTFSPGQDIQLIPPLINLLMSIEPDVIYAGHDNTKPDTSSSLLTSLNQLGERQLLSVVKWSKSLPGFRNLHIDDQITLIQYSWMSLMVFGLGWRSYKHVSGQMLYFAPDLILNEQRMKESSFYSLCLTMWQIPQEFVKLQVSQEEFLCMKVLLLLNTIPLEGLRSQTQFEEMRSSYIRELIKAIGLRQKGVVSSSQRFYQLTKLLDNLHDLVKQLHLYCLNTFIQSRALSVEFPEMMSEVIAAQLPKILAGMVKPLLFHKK
# Outline: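 Cell-free radioligand binding using receptor protein extracted from T47D cells, read by scintillation counting 18 hours after dosing. Loss of signal relative to DMSO baseline indicates displacement; primary screen single concentration 25 uM in duplicate, actives followed in concentration series.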
# [7] = target: Nuclear receptor subfamily 1 group I member 2 (Homo sapiens) (UniProt O75469); assay: NVS_NR_hPXR: NovaScreen (NVS) Nuclear Receptor Binding Assay for human Pregnane X Receptor (PXR) (AID 2283365);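 further: a drop in FRET signal versus DMSO baseline means the compound binds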
# Outline: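 TR-FRET signal read at 2 h in a cell-free human PXR binding format. DMSO served as negative control and baseline; activity scored as signal loss. Single-concentration duplicate screen (25 uM), then concentration-response follow-up.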
# [8] = target: human Dopamine Transporter (DAT), SLC6A3 (gene 6531) (UniProt Q01959); assay: NVS_TR_hDAT: NovaScreen (NVS) Transporter Assay for human Dopamine Transporter (DAT) (AID 2283374);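 further: activity means loss of bound radioligand signal relative to DMSO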
# Sequence of human Dopamine Transporter (DAT), SLC6A3 (gene 6531) (Q01959 whole entry, looked up): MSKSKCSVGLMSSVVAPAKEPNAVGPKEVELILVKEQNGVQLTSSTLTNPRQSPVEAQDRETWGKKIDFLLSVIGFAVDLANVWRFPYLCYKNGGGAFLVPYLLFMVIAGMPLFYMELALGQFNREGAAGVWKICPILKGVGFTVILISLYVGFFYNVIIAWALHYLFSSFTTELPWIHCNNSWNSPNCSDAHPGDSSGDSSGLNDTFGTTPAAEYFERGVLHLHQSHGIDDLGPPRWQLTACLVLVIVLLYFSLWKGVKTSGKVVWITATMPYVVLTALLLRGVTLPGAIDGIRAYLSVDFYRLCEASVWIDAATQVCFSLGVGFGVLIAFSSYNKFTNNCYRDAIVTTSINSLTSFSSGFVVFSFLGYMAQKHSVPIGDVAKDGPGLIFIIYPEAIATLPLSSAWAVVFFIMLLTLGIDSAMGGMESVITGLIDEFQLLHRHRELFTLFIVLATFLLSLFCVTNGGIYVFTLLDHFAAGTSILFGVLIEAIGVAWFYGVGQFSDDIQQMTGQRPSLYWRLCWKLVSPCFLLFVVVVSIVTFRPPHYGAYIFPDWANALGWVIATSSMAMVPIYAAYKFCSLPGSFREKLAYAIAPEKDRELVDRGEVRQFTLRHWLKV
# Outline: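 hDAT membranes + tritiated/iodinated radioligand, competitive displacement; 1 h; filter scintillation readout. Single conc 25 uM (duplicate), then conc-response for actives. DMSO = negative control.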
# [9] = target: rat Serotonin Transporter (SERT), Slc6a4 (gene 25553) (UniProt P31652); assay: NVS_TR_rSERT: NovaScreen (NVS) Transporter Assay for rat Serotonin Transporter (SERT) (AID 2283375)
# Outline: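 Radioligand displacement, filter scintillation readout; rat forebrain membrane prep, 1 h post-dose. Single-conc 25 uM duplicate screen, then concentration-response on actives. Loss of signal vs DMSO baseline.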
# [10] = target: Retinoic acid receptor alpha (Homo sapiens) (UniProt P10276); assay: NVS_NR_hRAR_Antagonist: NovaScreen (NVS) Nuclear Receptor Binding Assay for human Retinoic Acid Alpha Receptor Antagonism (RAR) (AID 2283358)
# Sequence of Retinoic acid receptor alpha (Homo sapiens) (P10276 whole entry, looked up): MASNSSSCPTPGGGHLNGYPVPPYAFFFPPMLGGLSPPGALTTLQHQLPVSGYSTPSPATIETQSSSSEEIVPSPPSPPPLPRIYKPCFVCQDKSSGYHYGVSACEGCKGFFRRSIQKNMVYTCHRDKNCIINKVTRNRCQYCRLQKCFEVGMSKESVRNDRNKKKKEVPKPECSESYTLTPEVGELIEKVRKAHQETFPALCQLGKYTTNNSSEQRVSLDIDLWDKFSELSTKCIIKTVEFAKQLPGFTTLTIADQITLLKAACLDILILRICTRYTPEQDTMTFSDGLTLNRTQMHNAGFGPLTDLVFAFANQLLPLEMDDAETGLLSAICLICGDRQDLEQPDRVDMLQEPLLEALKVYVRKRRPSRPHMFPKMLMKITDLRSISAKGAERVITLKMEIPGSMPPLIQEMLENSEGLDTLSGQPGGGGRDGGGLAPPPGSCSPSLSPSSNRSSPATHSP
# Outline: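 Read-out: time-resolved FRET binding signal, 2 h post-dose, cell-free extracted protein. Antagonism scored as signal loss versus DMSO negative control. Primary single-concentration screen at 25 uM in duplicate; concentration series for actives.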
# [11] = system: guinea pig Dopamine Transporter (DAT), gene 100714898; assay: NVS_TR_gDAT: NovaScreen (NVS) Transporter Assay for guinea pig Dopamine Transporter (DAT) (AID 2283369);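 further: active compounds lower bound radioligand signal relative to DMSO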
# Outline: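 Cell-free striatal membrane prep (guinea pig), 2 h exposure, filtration + scintillation readout of radioligand binding. Single-point 25 uM duplicate; actives rerun singleton, top conc 50 uM.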
# [12] = target: mouse Estrogen Receptor alpha (Era), Esr1 (gene 13982) (UniProt P19785); assay: NVS_NR_mERa: NovaScreen (NVS) Nuclear Receptor Binding Assay for mouse Estrogen Receptor alpha (Era) (AID 2283378);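 further: hit means loss of bound radioligand signal relative to DMSO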
# Outline: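 Filter scintillation counts of bound radioligand, measured 18 h post-dose, gave the readout; decreased signal relative to DMSO controls indicated displacement from mouse Era. Primary screen ran in duplicate at 25 uM; active chemicals were retested across concentrations.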
# [13] = target: guinea pig Sigma Receptor, Non-selective Binding, SIGMAR1 (gene 100135589) (UniProt Q60492); assay: NVS_OR_gSIGMA_NonSelective: NovaScreen (NVS) Nuclear Receptor Binding Assay for guinea pig Sigma Receptor, Non-selective Binding (AID 2283367)
# Sequence of guinea pig Sigma Receptor, Non-selective Binding, SIGMAR1 (gene 100135589) (Q60492 whole entry, looked up): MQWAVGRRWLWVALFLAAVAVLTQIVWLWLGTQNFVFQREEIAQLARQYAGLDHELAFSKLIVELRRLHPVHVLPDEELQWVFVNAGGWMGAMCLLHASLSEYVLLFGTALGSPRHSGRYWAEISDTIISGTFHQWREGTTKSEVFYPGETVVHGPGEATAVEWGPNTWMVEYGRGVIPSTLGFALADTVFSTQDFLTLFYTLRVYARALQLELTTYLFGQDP
# Outline: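 Membranes from guinea pig brain incubated with radioligand and test chemical for 1 h, then filtered and scintillation-counted. Duplicate primary testing at 25 uM, with concentration-series follow-up for actives.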
# [14] = target: human Serotonin Transporter (SERT), SLC6A4 (gene 6532) (UniProt P31645); assay: NVS_TR_hSERT: NovaScreen (NVS) Transporter Assay for human Serotonin Transporter (SERT) (AID 2283372)
# Outline: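 Human platelet membrane preparation; displacement of radioligand from serotonin transporter measured after 1 h by filtration and scintillation counting. Single 25 uM duplicate screen, then concentration series for actives, with DMSO as negative baseline.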
# [15] = system: rat Norepinephrine Transporter (NET), gene 83511; assay: NVS_TR_rNET: NovaScreen (NVS) Transporter Assay for rat Norepinephrine Transporter (NET) (AID 2283373)
# Outline: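 Competitive radioligand displacement at the rat NET using forebrain membrane preparations, 1 h incubation, filter-based scintillation readout. Primary testing in duplicate at a single 25 uM concentration; confirmed actives retested across concentrations.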
# [16] = target: human Adenosine Transporter (Adot), SLC29A1 (gene 2030) (UniProt Q99808); assay: NVS_TR_hAdoT: NovaScreen (NVS) Transporter Assay for human Adenosine Transporter (Adot) (AID 2283368)
# Outline: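 Binding displacement on U937 extracted protein, read 1 h post-dose by filtration and scintillation counting. Primary duplicate test at 25 uM, then singleton concentration series with 50 uM top; DMSO baseline.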
# [17] = target: Retinoic acid receptor alpha (Homo sapiens) (UniProt P10276); assay: NVS_NR_hRARa_Agonist: NovaScreen (NVS) Nuclear Receptor Binding Assay for human Retinoic Acid Alpha Receptor Agonism (RAR) (AID 2283361)
# Outline: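 TR-FRET signal, 2 h post-dosing; cell-free extracted protein; DMSO = baseline, positive fitting direction; 25 uM single-point duplicate, then concentration series for actives.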
compound,measurement,setting,value
CC(C)(C)CC(C)(C)c1ccc(O)c(-n2nc3ccccc3n2)c1,outcome,[1],inactive
NC(=O)N1C(=O)C(C(=O)c2cc(Cl)cs2)c2cc(F)c(Cl)cc21 (stereo unspecified),outcome,[1],inactive
same,outcome,[2],inactive
same,AC50,[3],19.6 µM (active)
same,AC50,[4],6.36 µM (active)
same,AC50,[5],25 µM (active)
same,outcome,[6],inactive
CCCCCCCC(=O)O,AC50,[1],50 µM (active)
same,AC50,[2],4.38 µM (active)
same,outcome,PGR (gene 5241),inactive
same,outcome,[7],inactive
same,outcome,[8],inactive
same,outcome,[9],inactive
Cc1cc(CCN2CCN(c3nsc4ccccc34)CC2)cc2c1NC(=O)CC2(C)C,outcome,[1],inactive
same,AC50,PGR (gene 5241),36 µM (active)
same,outcome,[6],inactive
CCCCC(CC)COC(=O)CCCCC(=O)OCc1ccccc1 (stereo unspecified),outcome,[1],inactive
N#C[C@@H]1CC(F)(F)CN1C(=O)CNC1CC2CCC(C1)N2c1ncccn1 (stereo partly specified),outcome,[1],inactive
same,outcome,[10],inactive
same,outcome,[6],inactive
CCCOC(=O)c1ccc(O)cc1,AC50,[1],7.31 µM (active)
same,outcome,[2],inactive
same,outcome,[11],inactive
same,AC50,[8],15.3 µM (active)
same,AC50,[5],9.32 µM (active)
same,AC50,[12],25 µM (active)
NC(=O)N(O)[C@@H]1C=C[C@H](Oc2cccc(Oc3ccc(F)cc3)c2)C1,AC50,[1],50 µM (active)
same,outcome,PGR (gene 5241),inactive
same,AC50,[13],7.64 µM (active)
same,AC50,[11],7.24 µM (active)
same,outcome,[14],inactive
same,outcome,[15],inactive
same,AC50,[8],0.489 µM (active)
same,AC50,[5],15 µM (active)
O=C(O)Cc1cc(I)c(Oc2cc(I)c(O)c(I)c2)c(I)c1,outcome,[1],inactive
same,outcome,[10],inactive
same,outcome,[2],inactive
same,AC50,[3],5.56 µM (active) and 109 nM (active)
same,outcome,[16],inactive
same,outcome,[11],inactive
same,AC50,[5],10.1 µM (active)
same,outcome,[12],inactive
COc1ccc([N+](=O)[O-])cc1N,outcome,[1],inactive
c1ccc2c(c1)Cc1ccccc1-2,outcome,[1],inactive
same,outcome,[10],inactive
same,outcome,PGR (gene 5241),inactive
OC1CCC(C2CCCCC2)CC1 (stereo unspecified),AC50,[1],25.6 µM (active) and 31.9 µM (active) and 26.9 µM (active)
same,outcome,[1],inactive
same,outcome,[2],inactive
same,outcome,[17],inactive
same,AC50,[13],25 µM (active)
same,outcome,[12],inactive
OCCC(F)(F)C(F)(F)C(F)(F)C(F)(F)C(F)(F)C(F)(F)F,outcome,[1],inactive
Oc1cc2ccccc2c2ccccc12,outcome,[1],inactive
same,AC50,PGR (gene 5241),11 µM (active)
same,AC50,[3],1.54 µM (active)
same,AC50,[4],4.75 µM (active)
same,outcome,[16],inactive
same,outcome,[8],inactive
same,AC50,[5],1.89 µM (active)
same,outcome,[6],inactive
